ABHD5 PLIN5 PPI = blocks binding of human ABHD5 to perilipin-5; Q00G26+Q8WTS1; Split G. princeps luciferase complementation, luminescence, 4 h; inhibition, % at 4 µM; 360,000 tested, 0.78% active;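 active means inhibition above the mean inhibition across every tested compound plus 3 SD, cut at about 22% in these data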;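 further: 0% = DMSO only wells and the 100% control is not disclosed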
CRFR2-BP antag = CRF-BP/CRF-R2 complex antagonism. HEK293 CRF-R2/CRF-BP, CRF-induced calcium fluorescence. 350,000 tested, 0.59% active. inhibition, % at 11.8 µM. AID 588475;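 active means inhibition of the ligand-induced calcium signal above about 50% at the single tested concentration, limit read from the data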
NOD2 RIPK2 PPI = NOD2-RIPK2 protein interaction inhibition; AID 624267; CHO BLA complementation NOD2-RIPK2, CCF4 ratio; inhibition, % at 4.98 µM; 360,000 tested, 0.38% active; O43353; in the data active means inhibition above about 21%;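 further: 0% = vehicle only and 100% = reference blocker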
Target sequence (O43353 whole entry, looked up): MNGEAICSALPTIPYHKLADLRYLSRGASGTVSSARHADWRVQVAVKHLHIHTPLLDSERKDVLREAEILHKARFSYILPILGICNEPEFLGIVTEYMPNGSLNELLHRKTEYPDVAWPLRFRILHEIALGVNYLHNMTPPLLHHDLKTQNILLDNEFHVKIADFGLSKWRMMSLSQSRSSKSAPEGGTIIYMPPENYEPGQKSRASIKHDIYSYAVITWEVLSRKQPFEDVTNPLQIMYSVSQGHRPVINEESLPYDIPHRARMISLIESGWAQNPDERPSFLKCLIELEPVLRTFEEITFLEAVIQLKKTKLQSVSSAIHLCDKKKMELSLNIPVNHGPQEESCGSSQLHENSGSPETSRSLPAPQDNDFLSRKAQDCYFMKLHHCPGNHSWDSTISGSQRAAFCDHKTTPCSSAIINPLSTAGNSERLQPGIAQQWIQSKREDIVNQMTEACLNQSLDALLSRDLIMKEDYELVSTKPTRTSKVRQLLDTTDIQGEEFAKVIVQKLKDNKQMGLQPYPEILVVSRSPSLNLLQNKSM
m5-HT2A agonist = activates the mouse 5-HT2A serotonin receptor; P35363; CHO-K1 mHTR2A beta-arrestin complementation, luminescence; percent of 30 µM serotonin response; activation, % at 7.6 µM; 360,000 tested, 0.66% active;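 active means activation above a run cutoff, the mean activation of all tested compounds plus 3 SD, cut at about 14% in these data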;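 further: 0% = plate median of compound wells and 100% = 30 µM serotonin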
TLR9-MyD88 block = inhibitors of human TLR9-MyD88 binding; 340,000 tested, 0.21% active; CHO BLA complementation TLR9-MyD88, CCF4 FRET ratio; inhibition, % at 4.98 µM; Q9NR96+Q99836;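 active means inhibition above the mean over all tested compounds plus 3 SD, cut at about 21% in these data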;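 further: 0% = DMSO only wells and 100% = clavulanate BLA inhibitor control wells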
TLR4 MyD88 comp = TLR4-MyD88 interaction inhibition in cells; 200,000 tested, 0.18% active; inhibition, % at 8.4 µM; O00206+Q99836; AID 861; HeLa CL3-4 TLR4/MyD88 BLA complementation, FRET ratio; in the data active means inhibition above about 25%;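 further: 0% = vehicle and 100% = reference inhibitor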
* hit, by the source's call. Rows were chosen to be rich in hits. Some 2.4% of all compounds tested hit in one or more screens of this group.

Results for Cc1ccc(NC(=O)COC(=O)CCc2c[nH]c3ccccc23)c(C)c1 ?
ABHD5 PLIN5 PPI: 3.3; CRFR2-BP antag: 54.5*; NOD2 RIPK2 PPI: 1.2; m5-HT2A agonist: -2.8; TLR9-MyD88 block: -4.1

How did COc1ccc(OC)c(-c2nnc3n2N=C(c2ccc(OC)c(OCC4CC4)c2)CS3)c1 do in these assays?
ABHD5 PLIN5 PPI: 23.1*; CRFR2-BP antag: 58.9*; NOD2 RIPK2 PPI: -0.3; m5-HT2A agonist: 2.1; TLR9-MyD88 block: -5.2

How did Cc1ccc(CNC(=O)c2cc3c(=O)n4ccccc4nc3n(Cc3ccco3)c2=N)cc1 do in these assays?
ABHD5 PLIN5 PPI: 30.2*; CRFR2-BP antag: 40.6; NOD2 RIPK2 PPI: 4.4; m5-HT2A agonist: -4.7; TLR9-MyD88 block: 1.0

How did CC(=O)Nc1ccc(-c2ccnc3c2CC(C)(C(=O)Nc2ccc(F)c(Cl)c2)O3)cc1 (stereo not drawn) do in these assays?
ABHD5 PLIN5 PPI: 6.0; NOD2 RIPK2 PPI: 12.5; m5-HT2A agonist: 3.3

How did Cc1ccc(C(=O)N2CCN(C(=O)CN3CCOCC3)C2)cc1 do in these assays?
ABHD5 PLIN5 PPI: -4.2; CRFR2-BP antag: 77.8*; NOD2 RIPK2 PPI: 4.8; m5-HT2A agonist: -0.1; TLR9-MyD88 block: 4.2; TLR4 MyD88 comp: 5.6

Results for CCOC(=O)c1cc(C)sc1NC(=O)CCC(=O)O ?
ABHD5 PLIN5 PPI: 4.0; CRFR2-BP antag: 58.8*; NOD2 RIPK2 PPI: 10.2; m5-HT2A agonist: 2.2; TLR9-MyD88 block: 1.1; TLR4 MyD88 comp: 5.9

What do the screens show for `CCn1c(SCC(N)=O)nnc1-c1ccco1`?
ABHD5 PLIN5 PPI: 2.3; CRFR2-BP antag: 22.3; NOD2 RIPK2 PPI: -6.3; m5-HT2A agonist: 7.1; TLR9-MyD88 block: 6.3; TLR4 MyD88 comp: -4.9

Results for CC(=O)N1N=C(C)CC1c1ccc(O)cc1 (stereo not drawn) ?
ABHD5 PLIN5 PPI: -11.1; CRFR2-BP antag: -6.8; NOD2 RIPK2 PPI: 3.8; m5-HT2A agonist: -1.0; TLR9-MyD88 block: -4.7; TLR4 MyD88 comp: -12.5

How did COc1ccc(CN2C(=O)c3ccccc3C2c2nnnn2-c2ccc3c(c2)OCCO3)cc1 (stereo not drawn) do in these assays?
ABHD5 PLIN5 PPI: 3.2; NOD2 RIPK2 PPI: -10.2; m5-HT2A agonist: 1.1

What do the screens show for `CC(=O)NCCNC(=O)C1(C)Cc2c(-c3ccccc3)ccnc2O1` (stereo not drawn)?
ABHD5 PLIN5 PPI: -5.1; NOD2 RIPK2 PPI: 4.7; m5-HT2A agonist: 1.7

What do the screens show for `COc1cc(OC)cc(C(=O)NCC(=O)OCc2cc(=O)oc3cc(OC)ccc23)c1`?
ABHD5 PLIN5 PPI: -4.2; CRFR2-BP antag: 104.8*; NOD2 RIPK2 PPI: -15.5; m5-HT2A agonist: -0.6; TLR9-MyD88 block: -6.9

What do the screens show for `CN(C)S(=O)(=O)c1cc(NC(=O)CN2CCN(c3ccc(O)cc3)CC2)ccc1Cl`?
ABHD5 PLIN5 PPI: -1.5; CRFR2-BP antag: 2.2; NOD2 RIPK2 PPI: 3.2; m5-HT2A agonist: -5.8; TLR9-MyD88 block: 2.2; TLR4 MyD88 comp: -4.5

How did Cc1nnnn1/C(=C\c1ccccc1)C(=O)OCC(=O)N(C)C1CCS(=O)(=O)C1 (stereo not drawn) do in these assays?
ABHD5 PLIN5 PPI: 12.0; CRFR2-BP antag: 6.5; NOD2 RIPK2 PPI: -1.2; m5-HT2A agonist: 0.7; TLR9-MyD88 block: 0.1; TLR4 MyD88 comp: 14.2

How did Cc1ccc(C)c(NC(=O)c2ccccc2NS(=O)(=O)c2cc([N+](=O)[O-])ccc2C)c1 do in these assays?
ABHD5 PLIN5 PPI: -0.4; CRFR2-BP antag: 77.9*; NOD2 RIPK2 PPI: 5.6; m5-HT2A agonist: 5.1; TLR9-MyD88 block: 4.7; TLR4 MyD88 comp: -0.9

Results for COc1ccc(-c2c[n+]3c4n2CCCCC4=C(c2ccccc2)C3)cc1 ?
ABHD5 PLIN5 PPI: 2.8; CRFR2-BP antag: 51.9*; NOD2 RIPK2 PPI: 10.8; m5-HT2A agonist: -0.1; TLR9-MyD88 block: 4.3; TLR4 MyD88 comp: 3.0

How did COc1ccc(CN2C(=O)CSCC2(C)C(=O)Nc2ccc3c(c2)OCCO3)cc1 (stereo not drawn) do in these assays?
ABHD5 PLIN5 PPI: -4.8; NOD2 RIPK2 PPI: 0.9; m5-HT2A agonist: -4.6

Results for Cc1cc(C)cc(NC(=O)c2ccc(N3C(=O)C4CCCCC4C3=O)cc2)c1 (stereo not drawn) ?
ABHD5 PLIN5 PPI: 3.8; CRFR2-BP antag: 75.3*; NOD2 RIPK2 PPI: -10.2; m5-HT2A agonist: -0.5; TLR9-MyD88 block: -2.4

Results for Cc1cc2c(NS(=O)(=O)c3ccc(F)cc3)cccc2nn1 ?
ABHD5 PLIN5 PPI: -2.0; CRFR2-BP antag: 113.4*; NOD2 RIPK2 PPI: -2.5; m5-HT2A agonist: -0.8

Source: PubChem
